# Source: PubChem BioAssay (NCATS)
# Records with an inconclusive call do not appear. A call without a number means that no potency is given here. Values without a mark were called inactive. The source made the active and inactive calls. The call rests on the fitted dose curve; in most records, active means well fitted inhibition curve with a large enough effect; inconclusive means small, poorly fitted or top-dose-only effect; inactive means no such curve, though single readings can be large or run the other way.
# Experiments:
# [1] = test system: Zika virus NS2B-NS3 protease (unlinked complex); test: Primary screen GU Rhodamine qHTS for Zika virus inhibitors: Unlinked NS2B-NS3 protease assay (AID 1347159); further: nearly all actives have a fitted effect of over 60% in size
# In short: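 Noncovalent NS2B hydrophilic domain/NS3 protease complex (25 nM final) in 10 mM Tris-HCl pH 8.0, 0.01% Tween 20, preincubated 15 min with compounds (up to 114 microM), then 1.5 microM Rhodamine110 substrate. Fluorescence change over 15 min fitted to 4-parameter Hill.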
# [2] = test system: Zika virus NS2B-NS3 protease (linked construct); test: Primary screen NINDS Rhodamine qHTS for Zika virus inhibitors (AID 1347160); further: nearly all actives have a fitted effect of over 55% in size
# In short: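 Purified NS2B-NS3 protease with the NS2B hydrophilic domain joined by a flexible linker (25 nM) in 10 mM Tris-HCl pH 8.0, 0.01% Tween 20, preincubated 15 min at RT with compound; Rhodamine110 peptide substrate 1.5 µM; fluorescence change over 15 min; 4-parameter Hill fit.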
# Potency means the concentration at half of the fitted maximal effect.
SMILES,Potency [1],Potency [2],"activity change, negative = inhibition [1]","activity change, negative = inhibition [2]"
Cc1nc(C#Cc2ccnc(Cl)c2)c(C)n1-c1ccc(OC(F)(F)F)cc1,inactive,inactive,,
CNS(=O)(=O)c1ccccc1Nc1nc(Nc2ccc(N3CCN(C)CC3)cc2OC)ncc1Br,inactive,inactive,,
CC(C)(O)C1CC(=O)C2(C)C(CCC3(C)C(c4ccoc4)OC(=O)C4OC432)C12CCC(=O)OC2 (stereo not drawn),inactive,inactive,,
CC(=O)NC(C(=O)O[C@H]1CCC(C)(C)[C@@H]2CC=C3C(=O)OCC3(O)[C@@]12C)C(C)C (stereo partly drawn),inactive,inactive,,
Cc1cn2c(n1)Cc1ccc(Cl)cc1C(c1ccc(N)cc1)=N2,inactive,inactive,,
C=C[C@@]12COC(=O)C(=C)[C@@H]1[C@@H](O)[C@H](C(=C)C(=O)OC)[C@@H](O)C2,inactive,inactive,,
CC(C)(CO)c1cc2cc(NC(=O)C3(c4ccc5c(c4)OC(F)(F)O5)CC3)c(F)cc2n1CC(O)CO (stereo not drawn),inactive,inactive,,
COc1ccc(OC)c(-c2ccc(NC(=O)c3ccncc3F)cc2)c1,inactive,inactive,,
Cn1c(CO)c(-c2ccccc2)c2cc([N+](=O)[O-])ccc21,inactive,inactive,,
OC1CCC(Nc2nc(-c3ccccc3)nc3[nH]ccc23)CC1 (stereo not drawn),inactive,inactive,,
CCN1CCN(Cc2ccc(C(=O)Nc3ccc(C)c(Oc4ccc5c(c4)CC(=O)N5)c3)cc2C(F)(F)F)CC1,inactive,inactive,,
O=C(NC1CCN(CCCCC2(C(=O)NCC(F)(F)F)c3ccccc3-c3ccccc32)CC1)c1ccccc1-c1ccc(C(F)(F)F)cc1,inactive,inactive,,
CNC(C)C(=O)NC(C(=O)N1CCCC1C(=O)Nc1snnc1-c1ccccc1)C1CCCCC1 (stereo not drawn),inactive,inactive,,
C=CC(C)(O)CC/C=C(/C)COC(=O)C(C)C1CCC(C)(C=C)O1 (stereo not drawn),inactive,inactive,,
Fc1ccc(CN2CCC(Nc3ccc(C(F)(F)F)nn3)CC2)cc1F,inactive,inactive,,
CC1CCCC(O)CC(=O)c2c(O)cc(O)cc2CC(=O)O1 (stereo not drawn),inactive,inactive,,
N#Cc1cc(C2=Nc3ccc(Br)cc3NC(=O)C2)ccn1,inactive,inactive,,
Cc1cc(CS(=O)(=O)c2ccccc2)cc(OCc2ccc(CN3CCCC3CO)cc2)c1 (stereo not drawn),inactive,inactive,,
Cc1[nH]c2ccccc2c1CCNCc1ccc(/C=C/C(=O)NO)cc1,inactive,inactive,,
CCC(CC)C(=O)OC12C(OC(=O)C(C)C)C(C)C3(O)C(C=C(CO)CC4(O)C(=O)C(C)=CC43)C1C2(C)C (stereo not drawn),inactive,inactive,,
CCCCC1CCC(c2nc(-c3ccncc3)no2)CC1 (stereo not drawn),inactive,inactive,,
CCCc1ccc(OCC(=O)N(Cc2nc(-c3cccnc3)no2)C(C)C)cc1,inactive,inactive,,
CCn1c(-c2nonc2N)nc2c(C#CCO)ncc(OCCCN)c21,inactive,inactive,,
C=C1C(=O)O[C@@H]2[C@H]1CCC(C)=C(CCC(=O)O)[C@@]2(C)O,inactive,inactive,,
N#CSc1cc(SC#N)c(N)nc1N,inactive,inactive,,

SMILES,Potency [1],Potency [2],"activity change, negative = inhibition [1]","activity change, negative = inhibition [2]"
Cn1ncc(Cl)c1-c1cc(C(=O)N[C@H](CN)Cc2ccc(F)c(F)c2)oc1Cl,inactive,inactive,,
COc1cc(O)cc(OC2OC(CO)C(O)C(O)C2O)c1 (stereo not drawn),inactive,inactive,,
O=C(NCCN1CCOCC1)c1cc2c(Oc3ccc(NC(=O)C4(C(=O)Nc5ccc(F)cc5)CC4)cc3)ccnc2[nH]1,inactive,inactive,,
C=C1C(=O)O[C@@H]2C(OC(=O)/C(C)=C\C)/C(C)=C\C(=O)/C=C(\C)C[C@H](O)[C@@H]12 (stereo partly drawn),inactive,inactive,,
O=C(NC1(c2ccccc2)CC1)c1c(CN2CCC(N3CCCCC3)CC2)c(-c2cccc(C(F)(F)F)c2)nc2cc(Br)ccc12,inactive,inactive,,
CN1CCC(c2cn(C)c3ccc(OS(=O)(=O)c4c(F)cccc4F)cc23)CC1,inactive,inactive,,
COc1ccc2nc(-c3cc(OC)c(OC)c(OC)c3)cc(C(=O)NCC(=O)Nc3ccc(C(C)=O)cc3)c2c1,inactive,inactive,,
Cc1nnc(-c2ccc(-c3ccc(C(=O)Nc4ccc(O)c(N5CCN(C)CC5)c4)cc3)c(C)c2)o1,inactive,inactive,,
C/C(=C/C=C\C=C\Cc1cnco1)[C@@H](O)C(C)(C)C(N)=O,inactive,inactive,,
C/C(=C\CO[C@@H]1O[C@H](CO[C@H]2OC[C@](O)(CO)[C@H]2O)[C@@H](O)[C@H](O)[C@H]1O)C(C)(C)O,inactive,inactive,,
Cc1cc2sc(NC(=O)Cc3ccccc3)nc2cc1Cl,inactive,inactive,,
C/C1=C\[C@@H](C)C[C@@H](C)[C@@H](Cc2cnco2)OC(=O)/C(C)=C/[C@@H](C)C[C@@H](C)[C@@H](Cc2cnco2)OC1=O,inactive,inactive,,
C=C1C(=O)O[C@@H]2C3=C(C)CCC[C@]3(C)CC[C@@]12O,inactive,inactive,,
COc1cc(N(C)CCN(C)C)c(N)cc1Nc1nccc(-c2cn(C)c3ccccc23)n1,inactive,inactive,,
Cc1nc(Nc2cnn(C3CCNCC3)c2)nc2c1N(C)C(=O)c1cc3ccccc3cc1N2C,inactive,inactive,,
O=C(Nc1ccccc1C(=O)Nc1ccc(CCO)cc1)c1ccc([N+](=O)[O-])cc1,inactive,inactive,,
CC1(NC(=O)c2ccc(C#Cc3cccc(F)c3)cn2)COC1,inactive,inactive,,
CCN(CCNC(=O)Nc1ccccc1Br)c1cccc(C)c1,inactive,inactive,,
CC(C)CCNC(=O)[C@H](CC(C)C)NC(=O)[C@H]1O[C@@H]1C(=O)O,inactive,inactive,,
O=C(c1c(F)ccc(NS(=O)(=O)N2CC[C@@H](F)C2)c1F)c1c[nH]c2ncc(-c3cnc(C4CC4)nc3)cc12,inactive,inactive,,
Cc1ccc(CNc2ncnc3ccc(-c4ccc(CO)o4)cc23)o1,inactive,inactive,,
Cc1ccc(-c2c(C(=O)CCl)n(CCCO)c3ncnc(N)c23)cc1,inactive,inactive,,
C=C1CC[C@@H](O)[C@]2(C)C[C@H]3OC(=O)C(=C)[C@H]3CC12 (stereo partly drawn),inactive,inactive,,
CC(C)Oc1ccc(-c2cnc3c(-c4ccnc5ccccc45)cnn3c2)cc1,inactive,inactive,,
CC(=O)O[C@@H]1[C@H](O[C@@H]2O[C@@H](CO)[C@H](O)[C@H]2O)[C@@H](O[C@@H]2O[C@@H](C)[C@H](O[C@@H]3OC[C@@H](O)[C@H](O)[C@H]3O)[C@@H](O)[C@H]2O)[C@H](OC(=O)[C@]23CCC(C)(C)C[C@H]2C2=CCC4[C@@]5(C)CC[C@H](O[C@@H]6O[C@H](C(=O)O)[C@@H](O)[C@H](O)[C@H]6O[C@@H]6O[C@H](CO)[C@H](O)[C@H](O)[C@H]6O)[C@@](C)(C=O)C5CC[C@@]4(C)[C@]2(C)C[C@H]3O)O[C@@H]1C (stereo partly drawn),,,1.92% [at 19.1 µM],10.8% [at 10.7 µM]

SMILES,Potency [1],Potency [2],"activity change, negative = inhibition [1]","activity change, negative = inhibition [2]"
O=C(Nc1ccccc1Cl)c1cnc2ccc(C3CCNCC3)cn12,inactive,inactive,,
CC(C)(C)OC(=O)c1ncn2c1C(C)(C)Nc1ccccc1-2,inactive,inactive,,
CC(C)CCNc1ncccc1C(=O)N1CCN(Cc2ccccc2)CC1,inactive,inactive,,
CC(C)CC(=O)c1c(O)cc2c(c1O)C(CC(C)C)C1=C(O2)C(C)(C)C(=O)C(C)(C)C1=O (stereo not drawn),8.91 µM (active),7.82 µM (active),,
O=C(NCCCCCCCCNC(=O)C(Cl)Cl)C(Cl)Cl,inactive,inactive,,
C#CCCCn1cc(-c2cccc3c2N[C@H](C)CC(=O)N3)cn1,inactive,inactive,,
Cc1ccc(NC(=O)C(C)C)cc1C1CCN(Cc2ccc(Oc3ccc(F)c(F)c3)cc2)CC1,inactive,inactive,,
CCCOc1ccc(S(=O)(=O)N2CCN(CCO)CC2)cc1-c1nc2c(CCC)cn(CC)c2c(=O)[nH]1,inactive,inactive,,
Cc1ccnc(NC(=O)C(C)c2cccc(C(=O)c3ccccc3)c2)c1 (stereo not drawn),inactive,inactive,,
CC(=O)c1c(C)cc2cccc(O)c2c1O[C@@H]1O[C@H](CO)[C@@H](O)[C@H](O)[C@H]1O,inactive,inactive,,
CN1CCN(S(=O)(=O)c2ccc(-c3cnc(N)c(C(=O)Nc4cccnc4)n3)cc2)CC1,inactive,inactive,,
CCNC(=O)Nc1ccc(-c2nc3c(c(N4CCOCC4C)n2)CCN(C2COC2)C3)cc1 (stereo not drawn),inactive,inactive,,
Cc1noc(C)c1-c1cc(O)cc(C(O)c2ccccc2)c1 (stereo not drawn),inactive,inactive,,
Cc1cn(CCN2CCN(c3ccccc3-c3cc(C#N)cc(C(=O)NCCCN4CCCC4)c3)CC2)c2ccccc12,inactive,inactive,,
CNc1nc(NCc2ccc(NS(C)(=O)=O)cc2Cl)cc(-c2ccccn2)n1,inactive,inactive,,
C=C1C(=O)O[C@@H]2C3C(=C(C)[C@@H](O)[C@@H](OC(=O)/C(=C/C)COC(C)=O)[C@@H]12)C(=O)[C@H]1O[C@@]31C (stereo partly drawn),inactive,inactive,,
COC(=O)c1ccc(N2CCN(C)CC2)c(NC(=O)c2cccc(OC)c2)c1,inactive,inactive,,
COc1ccc(Oc2c(Cl)cnn(-c3cc(C)cc(C)c3)c2=O)cc1,inactive,inactive,,
C/C=C(/C=C(C)/C=C/C=C/C=C(\C)C(=O)C12OC1C(O)(CCO)NC2=O)C(=O)OC (stereo not drawn),inactive,inactive,,
C=CC(=O)N1CCCN(c2cc(NCCC(=O)O)nc(-c3ccccn3)n2)CC1,inactive,inactive,,
CN1CC[C@@H](c2c(O)cc(O)c3c(=O)cc(-c4ccc(C(F)(F)F)cc4Cl)oc23)[C@@H]1CO,inactive,inactive,,
Fc1ccc(-c2nc(C3CCNCC3)sc2-c2ccnc(NC3CC3)n2)cc1,inactive,inactive,,
Cc1ccc(O)cc1Nc1ccnc(Nc2cccc(C(N)=O)c2)n1,inactive,inactive,,
CCC(C)C(=O)O[C@H]1[C@@H](OC(=O)c2ccoc2)C[C@](C)(O)[C@]23OC(C)(C)[C@H](C[C@H](OC(=O)c4ccoc4)[C@]12COC(C)=O)[C@H]3OC(C)=O (stereo partly drawn),inactive,inactive,,
